The source made the active and inactive calls.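 How the source made its calls, unless noted: active means compound raises GLP1 secretion from the human gut endocrine cells, with no numeric limit stated; inactive means the rest.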
Experiments:
[1] = Wnt pathway potentiators raising nuclear beta-catenin – imaging, WNT3A-conditioned medium, mouse C2C12, NPC library, primary screen (AID 1117326; in the data active means nuclear beta-catenin stimulation mostly above about 4.2%, no sharp cut-off; inactive means mostly below about 10%; further: reference of the scale not given here); details: stronger effect = higher value
[2] = stimulators of insulin release from INS-1E, primary screen, cell-based, 5 mM glucose, NPC library (AID 1117329;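 active means compound raises insulin release from rat beta cells at 5 mM glucose, no numeric limit stated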; further: reference of the scale not given here); details: rat INS-1E insulin secretion, at 10 µM, stronger effect = higher value
[3] = growth inhibition of GSK3B-pretreated HCT116 cells – cell-based, CellTiter-Glo, 0.2 to 20 µM (AID 1117336;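 active means compounds lowering colon cancer cell viability after pretreatment blocking the GSK3B kinase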); details: HCT116 viability after GSK3B inhibitor, at 20 µM, stronger effect = higher value
[4] = inhibition of endothelial tube formation, primary screen, imaging, VEGF stimulated, CD31 staining, tube area, NPC library (AID 1117340;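 active means compound that reduces growth-factor-driven endothelial tube area in a mixed cell culture, no cutoff stated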); details: VEGF-stimulated ADSC/ECFC co-culture, at 10 µM, stronger effect = higher value
[5] = GLP1 release stimulators, primary, NCI-H716, NPC library (AID 1117341); details: NCI-H716 cells, at 10 µM, stronger effect = higher value; further: reference of the scale not given here
[6] = HCT116 colon cancer cell growth inhibition, primary screen, CellTiter-Glo luminescence, NPC library (AID 1117342;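 active means compounds that lower survival of HCT116 colon cancer cells in the luminescence readout, no numeric limit stated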); details: at 20 µM (top of the series)
[7] = reduced SW480 viability measured with CellTiter-Glo, NPC library, primary (AID 1117343;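 active means compounds that lower viability of the colon cancer cells in the luminescence readout, with no numeric limit stated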); details: CellTiter-Glo luminescence; at 20 µM (top of the series)
[8] = NPC library primary testing for decreased DLD-1 cell viability via CellTiter-Glo (AID 1117346;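 active means compounds that lower survival of DLD-1 colon cancer cells in the luminescence readout, no cutoff given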); details: DLD-1 viability, CellTiter-Glo luminescence; at 20 µM (top of the series)
[9] = target: 6-phosphogluconate dehydrogenase, decarboxylating (Homo sapiens) (UniProt P52209); assay: inhibition of human phosphogluconate dehydrogenase – biochemical, recombinant enzyme, NADPH absorbance, primary screen (AID 1159550;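 active means at least 20% inhibition of 6-phosphogluconate dehydrogenase activity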); details: recombinant 6PGD, NADPH absorbance 341 nm; at 10 µM; stronger effect = higher value
6-phosphogluconate dehydrogenase, decarboxylating (Homo sapiens), sequence (P52209 whole entry, looked up): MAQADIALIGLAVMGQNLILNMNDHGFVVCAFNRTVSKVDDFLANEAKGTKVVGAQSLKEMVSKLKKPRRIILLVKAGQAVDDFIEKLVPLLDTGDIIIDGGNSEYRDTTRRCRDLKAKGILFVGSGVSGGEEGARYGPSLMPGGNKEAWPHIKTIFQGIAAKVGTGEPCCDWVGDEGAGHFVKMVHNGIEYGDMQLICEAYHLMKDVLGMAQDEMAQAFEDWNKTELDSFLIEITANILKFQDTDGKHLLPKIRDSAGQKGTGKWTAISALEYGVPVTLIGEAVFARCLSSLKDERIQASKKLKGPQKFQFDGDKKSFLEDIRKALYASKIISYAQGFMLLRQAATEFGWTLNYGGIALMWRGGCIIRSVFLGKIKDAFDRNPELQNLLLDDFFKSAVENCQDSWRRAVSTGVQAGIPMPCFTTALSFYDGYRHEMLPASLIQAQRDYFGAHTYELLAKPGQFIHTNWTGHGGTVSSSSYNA

Row | SMILES | nuclear beta-catenin stimulation ([1]; at 10 µM) | nuclear beta-catenin stimulation ([1]; stimulation, at 2 µM) | insulin secretion stimulation [2] | viability decrease [3] | tube area decrease [4] | GLP1 secretion stimulation [5] | inhibition of viability [6] | viability decrease (inhibition) [7] | viability decrease (inhibition) [8] | inhibition [9]
1 | Cc1c[nH]c2ccccc12 | 2% (inactive) | 0.3% | -2.3% (inactive) | 3.8% (inactive) | 5.5% (inactive) | -1.7% (inactive) | 10.3% (inactive) | 15% (inactive) | 10% (inactive) | 
2 | O=C(O)/C=C(\CC(=O)O)C(=O)O | -0.9% (inactive) | -0.6% | -2.3% (inactive) | 0.55% (inactive) | 5.8% (inactive) | 3.5% (inactive) | 7.4% (inactive) | 39.3% (inactive) | 11.3% (inactive) | 
3 | C[n+]1c2cc(N)ccc2cc2ccc(N)cc21 (tested in a mixture with another compound) | 123% (active) | 8% | 0.4% (inactive) | 70.5% (active) | -105% (inactive) | 5.7% (inactive) | 83.8% (active) | 68.8% (active) | 95.2% (active) | 
4 | NC(=O)N/N=C/c1ccc([N+](=O)[O-])o1 | 7.6% (inactive) | 2% | -0.4% (inactive) | 45.2% (inactive) | -17% (inactive) | -2.5% (inactive) | 45.3% (inactive) | 68.8% (active) | -6.7% (inactive) | 5.85% (inactive)
5 | C#CCN[C@@H]1CCc2ccccc21 | 0.9% (inactive) | 1.4% | 2.6% (inactive) | -29.8% (inactive) | 3.2% (inactive) | 0% (inactive) | -2% (inactive) | -41% (inactive) | -21.6% (inactive) | 
6 | CCC(C)n1ncn(-c2ccc(N3CCN(c4ccc(OC[C@H]5CO[C@](Cn6cncn6)(c6ccc(Cl)cc6Cl)O5)cc4)CC3)cc2)c1=O (some centres undefined) | 36.2% (inactive) | 34.3% | 0.4% (inactive) | 68.8% (active) | 96.5% (active) | 2.2% (inactive) | 75.3% (active) | 112% (active) | 40.6% (inactive) | 
7 | CC1=C(C)C(=O)C(C(CCCCCC(=O)O)c2ccccc2)=C(C)C1=O (centres undefined) | 0% (inactive) | -1% | -0.1% (inactive) | 20.4% (inactive) | -6.8% (inactive) | 4% (inactive) | -4.2% (inactive) | -12.9% (inactive) | -13.3% (inactive) | 
8 | Cc1ccccc1OCC(O)CO (centres undefined) | 0.8% (inactive) | 2.4% | -1.2% (inactive) | -10.2% (inactive) | -4.1% (inactive) | -0.8% (inactive) | -20.4% (inactive) | 0.7% (inactive) | -25.4% (inactive) | 7.3% (inactive)
9 | CN1CCOC(c2ccccc2)c2ccccc2C1 (centres undefined) | -0.7% (inactive) | -1.3% | 1.8% (inactive) | -52.9% (inactive) | 0.9% (inactive) | 4% (inactive) | 12.4% (inactive) | 40.1% (inactive) | -7.2% (inactive) | 5.09% (inactive)
10 | CC1=NN(c2ccccc2)C(=O)C1 | 0.5% (inactive) | 0.8% | -2.2% (inactive) | 10.2% (inactive) | 6.7% (inactive) | 3.5% (inactive) | 2.1% (inactive) | 33.2% (inactive) | 12.2% (inactive) | 13.6% (inactive)
11 | CC1=CC(=O)c2ccccc2C1=O | 25% (inactive) | 0.1% | -1.3% (inactive) | 72.6% (active) | 26.3% (inactive) | -6% (inactive) | 37.5% (inactive) | 122% (active) | 103% (active) | 12.5% (inactive)
12 | O=c1[nH]cnc2nc[nH]c12 | -0.2% (inactive) | 1.5% | 0.7% (inactive) | -11% (inactive) | -3.2% (inactive) | 0.7% (inactive) | -26.8% (inactive) | -73% (inactive) | -26.4% (inactive) | 4.21% (inactive)
13 | COc1cc(NS(=O)(=O)c2ccc(N)cc2)nc(OC)n1 | 0.5% (inactive) | 0.4% | 1.8% (inactive) | -7.9% (inactive) | 0.8% (inactive) | 1.9% (inactive) | -0.4% (inactive) | 8.4% (inactive) | 0.7% (inactive) | -12.2% (inactive)
14 | COc1ccc(CCN2CCC(Nc3nc4ccccc4n3Cc3ccc(F)cc3)CC2)cc1 | -1.3% (inactive) | 3.9% | 5.85% (inactive) | 108% (active) | 98.1% (active) | 14% (inactive) | 112% (active) | 129% (active) | 100% (active) | 14.2% (inactive)
15 | CCCCC(=O)O[C@]1(C(=O)CO)[C@@H](C)C[C@H]2[C@@H]3CCC4=CC(=O)C=C[C@]4(C)[C@@]3(F)[C@@H](O)C[C@@]21C | 2.9% (inactive) | 5.5% | -4.4% (inactive) | -106% (inactive) | 2.4% (inactive) | 8.1% (inactive) | 12.9% (inactive) | -0.4% (inactive) | 11% (inactive) | -3.61% (inactive)
16 | CC(=O)OCC(=O)[C@@]1(O)[C@H](OC(C)=O)C[C@H]2[C@@H]3CCC4=CC(=O)C=C[C@]4(C)[C@@]3(F)[C@@H](O)C[C@@]21C | 0.9% (inactive) | 1.1% | 2.1% (inactive) | -9% (inactive) | -8.6% (inactive) | 2.4% (inactive) | -8.2% (inactive) | 18.4% (inactive) | -14.1% (inactive) | 14.6% (inactive)
17 | O=C1c2ccccc2C(=O)c2c1ccc(O)c2O | 1.2% (inactive) | 0.3% | -2% (inactive) | 45.6% (inactive) | -9.9% (inactive) | -3.8% (inactive) | 9.2% (inactive) | 112% (active) | 65.7% (active) | 1.17% (inactive)
18 | C=C[C@@]1(C)CC(=O)[C@]2(O)[C@@]3(C)[C@@H](O)CCC(C)(C)[C@@H]3[C@H](O)[C@H](OC(C)=O)[C@@]2(C)O1 | 1.1% (inactive) | 0.6% | 3.6% (inactive) | -20.2% (inactive) | -41% (inactive) | 5% (inactive) | 17.1% (inactive) | 56.2% (active) | -16.6% (inactive) | 14.7% (inactive)
19 | Cc1cccc(C(=O)O)c1O | 0% (inactive) | 0.4% | -1.9% (inactive) | -9.8% (inactive) | 2.1% (inactive) | 1.9% (inactive) | -0.1% (inactive) | 22.1% (inactive) | -4.5% (inactive) | 9.08% (inactive)
20 | CN1CCN(C(c2ccccc2)c2ccccc2)CC1 | -2.3% (inactive) | -0.3% | 5.5% (inactive) | -48% (inactive) | 22.5% (inactive) | 2.2% (inactive) | 7.1% (inactive) | 4.5% (inactive) | -11.9% (inactive) | -2.54% (inactive)
21 | COc1ccc2c(c1)c(CC(=O)OCC(=O)O)c(C)n2C(=O)c1ccc(Cl)cc1 | 1.8% (inactive) | 0.4% | 2.2% (inactive) | 4.9% (inactive) | -5.2% (inactive) | -2.5% (inactive) | 12.8% (inactive) | 33.3% (inactive) | 0.1% (inactive) | -4.54% (inactive)
22 | CC(=O)Oc1c(C)c(C)c2c(c1C)CC[C@@](C)(CCC[C@H](C)CCC[C@H](C)CCCC(C)C)O2 | 1.7% (inactive) | 2% | 0.3% (inactive) | -9.9% (inactive) | -15.2% (inactive) | 1.2% (inactive) | 1.13% (inactive) | -13.6% (inactive) | -19.7% (inactive) | 14% (inactive)
23 | CCOc1ccc(NC(C)=O)cc1 | -0.6% (inactive) | -0.9% | -2.2% (inactive) | -4.8% (inactive) | -16.7% (inactive) | 4.4% (inactive) | -24.5% (inactive) | 104% (active) | -6.2% (inactive) | 5.26% (inactive)
24 | NCC1CCC(C(=O)O)CC1 (centres undefined) | 0.7% (inactive) | 0.5% | -1.6% (inactive) | -8.4% (inactive) | 25.3% (inactive) | 0.1% (inactive) | -10.3% (inactive) | 2.1% (inactive) | -6% (inactive) | 7.43% (inactive)
25 | NC(N)=NS(=O)(=O)c1ccc(N)cc1 | 0.5% (inactive) | 0.1% | -1.4% (inactive) | 7.4% (inactive) | -2.9% (inactive) | 0.9% (inactive) | -10.1% (inactive) | 54.6% (active) | 5.6% (inactive) | -6% (inactive)
26 | CCN(CC)CCOC(=O)C(c1ccccc1)c1ccccc1 | 0.8% (inactive) | -1.4% | 13.6% (inactive) | -6.6% (inactive) | 17.8% (inactive) | 0.6% (inactive) | 8.4% (inactive) | -5.9% (inactive) | 5.6% (inactive) | -7.73% (inactive)
27 | Cc1onc(-c2ccccc2Cl)c1C(=O)N[C@@H]1C(=O)N2[C@@H]1SC(C)(C)[C@@H]2C(=O)O | 0.5% (inactive) | 0.3% | -0.3% (inactive) | -27.7% (inactive) | 12.2% (inactive) | -1% (inactive) | 19.2% (inactive) | -3.3% (inactive) | -0.7% (inactive) | -7.26% (inactive)
28 | Cc1ccsc1/C=C/C1=NCCCN1C | -0.7% (inactive) | 0.1% | 0.2% (inactive) | -25.2% (inactive) | -9.8% (inactive) | -0.1% (inactive) | 39.5% (inactive) | 90.9% (active) | 87.6% (active) | 5.11% (inactive)
29 | CC(=O)Oc1cccc2c1C(=O)c1c(OC(C)=O)cc(C(=O)O)cc1C2=O | 3.2% (inactive) | 3.4% | 1.8% (inactive) | 106% (active) | 6.3% (active) | -2% (inactive) | 100% (active) | 59.1% (active) | 64.3% (active) | -1.78% (inactive)
30 | O=C(O)CCC(=O)c1ccc(-c2ccccc2)cc1 | 4.2% (inactive) | 0.6% | 1.1% (inactive) | -13% (inactive) | 14.5% (inactive) | 0.1% (inactive) | 12.7% (inactive) | 13.6% (inactive) | 0.4% (inactive) | 8.67% (inactive)

— PubChem BioAssay
